Screens as filed in PubChem.
The list is not random: actives were taken first. Their share in the collection is about 19%.
IL1B secr inh: blocks inflammasome-driven IL-1 beta release; THP-1 LPS/ATP IL-1B secretion, AlphaLISA, 16 h; active compounds read low; activity change, % at 57.5 µM; 4.7% of 360,000 active; AID 743279; in the data active means activity change below about -50%; inconclusive means mostly about -30% to -49%
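THP-1 cells pretreated 1 hr with compounds (up to 57.5 uM final), then stimulated with LPS (250 ng/mL final) plus ATP (1.25 mM final); secreted IL-1B measured by AlphaLISA after 16 hr, decreased signal indicating inhibition.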
DT40 TDP1 CPT: DT40-hTDP1 cell growth loss with CPT; chicken DT40 Tdp1-/-;hTDP1 cells + 20 nM CPT, ATP luminescence, 48 h; Potency, µM (top dose mostly 46.2 µM), for inactives: at the top dose activity change, negative = growth inhibition, actives largely listed as inhibitors; 12% of 420,000 active; AID 686979; further: potency means the concentration at half of the fitted maximal effect; nearly all actives have a fitted effect of over 55% in size
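Cell growth measured by CellTiter-Glo luminescence after a minimum 48 h, 37 C compound exposure with 20 nM CPT in Tdp1-knockout DT40 cells stably expressing hTDP1, seeded 400/well; qHTS titration format.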
HT1080 IDH1KD tx: kills HT-1080 cells with IDH1 knockdown | HT-1080 IDH1 knockdown viability, ATP luminescence, 48 h | Potency, µM (series often up to 46.1 µM), inactives show at the highest dose activity, negative = toxicity, most hits filed as cytotoxic | 2% of 360,000 active;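 further: potency means the concentration at half of the fitted maximal effect; 0% = DMSO wells and -100% = cell-free medium wells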
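HT-1080-IDH1KD cells (IDH1 knocked down), 750/well in RPMI with 5% FBS, treated with compound 48 h at 37 degrees C. Viability by CellTiter-Glo luminescence, normalised to DMSO and no-cell wells; concentration-response curves classed.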
HT1080NT lethal: kills 2HG-producing HT-1080-NT fibrosarcoma cells. Potency, µM (top dose mostly 46.1 µM), for the others: at the top dose activity, negative = less viability, usual class: cytotoxic. HT-1080-NT fibrosarcoma viability, CellTiter-Glo ATP luminescence, 48 h. 1.6% of 360,000 active;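 further: NT is the 2HG producing partner of a matched IDH1 knockdown line; potency means the concentration at half of the fitted maximal effect; 0% = DMSO-treated cells and -100% = media-only wells without cells; nearly all actives have a fitted effect of over 55% in size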
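Compounds were tested in concentration-response format on HT-1080-NT cells for 48 hours at 37 degrees C. Cell viability came from CellTiter-Glo luminescence; curves were classified by r2, response magnitude and activity.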
DT40 TDP1 no CPT: qHTS for Inhibitors of human tyrosyl-DNA phosphodiesterase 1 (TDP1): qHTS in cells in absence of CPT | Potency, µM (series often up to 46.2 µM), for inactives: top-dose activity change, negative = growth inhibition, most hits filed as inhibitors | AID 686978, 2013 | 15% of 420,000 active | DT40 Tdp1-/- hTDP1 cells, no CPT, ATP luminescence, 48 h; further: potency means the concentration at half of the fitted maximal effect; nearly all actives have a fitted effect of over 55% in size
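Compound effects on proliferation are scored in DT40 Tdp1-/-;hTDP1 cells in the absence of CPT. ATP levels (CellTiter-Glo luminescence) are recorded after a ≥48 hr, 37 °C incubation.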
* marks the source's active call; other numbers are inactive results; i = inactive; ? = inconclusive; . = no result given. Unless noted, the call rests on the fitted dose curve; in most records, active means well fitted curve in the direction sought with a large enough effect; inconclusive means small, poorly fitted or top-dose-only effect, or another doubt; inactive means no such curve, though single readings can be large; an effect the other way counts as inactive or inconclusive. Unless noted, on the % scale 0 is the no-effect control and ±100 the full control effect.

SMILES | IL1B secr inh | DT40 TDP1 CPT | HT1080 IDH1KD tx | HT1080NT lethal | DT40 TDP1 no CPT
CCc1nnc(NC(=O)CSc2n[nH]c(-c3ccccc3O)n2)s1 | 15.9 | 13.9% | -13.7% | -5.7% | -3.4%
CN1C(=O)C(C)(C)c2cc(S(=O)(=O)NCC3CCC(C(=O)NCc4ccccc4)CC3)ccc21 (stereo not drawn) | -11.5 | ? | -8.0% | -3.2% | 16.4µM*
COc1ccc(Nc2ncnc3c2cnn3-c2cc(Cl)ccc2C)cc1OC | . | 20.6µM* | . | . | ?
CCc1ccc(NC(=O)CC(NCc2cccnc2)C(=O)O)cc1 (stereo not drawn) | . | -10.3% | . | . | -8.1%
CCCCN(CC)Cc1ccc(CNC(=O)Nc2ccc(Cl)cc2)o1 | -62.0* | 3.26µM* | ? | ? | 5.8µM*
Cc1csc(-c2nc3ccccc3n2C(C(=O)NC(C)(C)C)c2ccccc2)c1 (stereo not drawn) | 0.0 | ? | 13.6% | 15.5% | 29.1µM*
O=c1c2sc3ccccc3c2n(Cc2ccc(Cl)cc2)c(=O)n1Cc1ccco1 | . | ? | . | . | 8.2µM*
O=S(=O)(N(Cc1ccccc1)[C@H](CO)Cc1ccccc1)N(Cc1ccccc1)[C@H](CO)Cc1ccccc1 | 2.6 | ? | -4.4% | -5.2% | ?
COc1cc(F)ccc1-c1cc(C(=O)Nc2ccc(NC(C)=O)cc2)[nH]n1 | -18.3 | -25.4% | -1.2% | -1.4% | ?
Cc1ccccc1OCC(O)CO (stereo not drawn) | . | 10.1% | . | . | 2.7%
COC(=O)c1cc2sccc2n1CC(=O)Nc1cc(Cl)ccc1OC | . | 11.6µM* | . | . | 10.3µM*
COc1ccccc1C(=O)C1CCCN(C(=O)c2cccc(-n3cccn3)c2)C1 (stereo not drawn) | -28.1 | ? | 6.9% | 20.7% | ?
S=c1sc2c(N3CCN(Cc4ccccc4)CC3)ncnc2n1-c1ccccc1 | -0.4 | 16.4µM* | 9.6% | 12.2% | 23.1µM*
N/C(Cc1ccc([N+](=O)[O-])cc1)=N\OC(=O)c1ccc([N+](=O)[O-])cc1 | ? | ? | -3.8% | -0.5% | ?
Fc1cc(Cl)ccc1Nc1nc(NCc2ccccc2)nc2ccsc12 | -14.7 | 11.6µM* | -15.7% | -0.5% | 9.2µM*
N#CC(=Nc1ccccc1)c1ccccc1 | -25.1 | -1.2% | 5.5% | 8.2% | -11.0%
C[C@H](NC(=O)c1ncn2c1C(=O)N[C@@H](C)C2)c1ccccc1 | 30.5 | -19.3% | -2.7% | 2.6% | ?
COc1cc(C(=O)N2CCCCC2c2cc(C(=O)Nc3ccccc3)no2)cc(OC)c1C (stereo not drawn) | ? | ? | ? | -18.1% | ?
Cc1cccn2c(=O)c(C=O)c(N3CCSCC3)nc12 | -50.5* | -27.4% | -3.2% | -5.8% | -17.0%
Cc1onc(-c2c(Cl)cccc2Cl)c1C(=O)N1CCc2ccccc2C1 | 0.2 | ? | -16.9% | -16.2% | ?
O=C(NNc1cccc(Cl)c1)c1cccnc1Oc1ccccc1 | . | 1.2% | 6.51µM* | ? | -10.9%
CCOc1ccc(S(=O)(=O)N2CCN(C(=O)c3cccn3C)CC2)cc1 | -2.8 | ? | 4.9% | 4.9% | 14.6µM*
Cc1cccc(NC(=O)c2ccc(S(=O)(=O)N3CC(C)OC(C)C3)cc2)n1 (stereo not drawn) | 14.2 | ? | -2.8% | 0.7% | ?
O=c1c(Cl)c(Cl)cnn1Cc1nnc(-c2ccc(Cl)cc2)o1 | -100.7* | 0.82µM* | 8.2µM* | 16.4µM* | 0.92µM*
Cc1ccc(Cl)cc1NC(=O)C1CCN(c2nnc(C)c3c(C)n(-c4ccccc4)nc23)CC1 | . | 8.2µM* | . | . | 10.3µM*
SMILES | IL1B secr inh | DT40 TDP1 CPT | HT1080 IDH1KD tx | HT1080NT lethal | DT40 TDP1 no CPT
O=C(COc1ccccc1)Nc1nnc(-c2ccc(F)cc2)o1 | 12.0 | -14.0% | -1.8% | -4.8% | -1.4%
CC(CN(C)C)CN1c2ccccc2Sc2ccccc21 (stereo not drawn) | ? | ? | ? | 16.4µM* | 18.4µM*
Cc1ccc(C(=O)NCCc2ccc(S(N)(=O)=O)cc2)o1 | 1.6 | 10.2% | 11.7% | ? | 1.4%
CS(=O)(=O)N(CC(=O)Nc1cccc(F)c1)Cc1ccccc1 | -3.0 | -27.9% | -3.8% | 9.1% | ?
CCC(CC)C(=O)Nc1ccc2nc(SCC(=O)N3CCCC3)sc2c1 | . | ? | . | . | 20.6µM*
C#CCSC1=C(C#N)C(c2cccs2)C(C(=O)OCC)=C(C)N1 (stereo not drawn) | -0.6 | ? | -10.8% | 9.4% | ?
O=C(NCc1ccccc1)C1CCC(=O)N(CCN2CCOCC2)C1 (stereo not drawn) | -12.9 | -9.4% | -3.5% | 0.9% | 18.5%
C#CCOC(=O)c1ccc(-n2cncn2)nc1 | -3.5 | -7.9% | 9.0% | 9.9% | 21.5%
COc1ccc(CCC(=O)Nc2cc(Cl)ccc2N2CCN(C)CC2)cc1 | ? | ? | -24.6% | -18.0% | ?
CC(C)Sc1nc(C(F)(F)F)cc(=O)n1-c1ccccc1 | 34.6 | -2.2% | -0.8% | 2.3% | -15.5%
CC(=O)N1CCc2cc(S(=O)(=O)N3CCc4ccccc43)ccc21 | 6.6 | 13µM* | -18.0% | 0.0% | ?
N#Cc1ccccc1S(=O)(=O)N1CCN(c2nc(-c3cccs3)nc3ccccc23)CC1 | . | 15.8µM* | 14.5% | 13.9% | 7.94µM*
O=C(c1ccc(CNS(=O)(=O)c2cccc(Cl)c2)cc1)N1CCCCC1 | -16.0 | 16.4µM* | 2.3% | 6.2% | 14.6µM*
O=C(NCc1ccc2c(c1)OCO2)c1ccccc1Cl | -68.0* | -3.2% | -2.3% | -2.8% | 2.7%
c1ccc2c(c1)[nH]c1c(N3CCN(C4CCCCC4)CC3)ncnc12 | 6.8 | ? | -21.7% | ? | 14.6µM*
COC1CCCN(Cc2cn(C)nc2-c2ccc(Oc3ccccc3)cc2)C1 (stereo not drawn) | ? | -15.3% | -5.5% | -17.8% | -27.3%
COc1ccc(NC(=O)c2cc(C3CCCCN3C(=O)c3ccc(NC(C)=O)cc3)on2)c(C)c1 (stereo not drawn) | -1.6 | -5.7% | 0.0% | 3.4% | -0.9%
N#Cc1ccc(C(=O)N2CCC3CC2c2cc(N4CCCCC4)ccc23)cc1 (stereo not drawn) | 10.4 | 16.4µM* | -0.8% | -1.9% | 16.4µM*
COc1cccc(NC(=O)CSc2nc3scc(C)c3c(=O)[nH]2)c1 | 24.2 | 2.9% | 9.0% | 12.5% | -6.9%
